The source of these data is the supplement of paper PMC6411743.

± gives the standard deviation of the averaged measurements. The full data set covers some 5,400 targets. This sample favours those with the largest changes.

The target in this assay is A0A0A0MT26|P13637|P13637-2|P13637-3 (UniProt P13637). In words: NP40-soluble protein abundance relative to vehicle (solubility fold change) (ratio); higher = more soluble protein in presence of GTP. The protocol: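 Solubility proteome profiling in Jurkat crude lysate. Lysate was treated with Mg-GTP (0.1-10 mM) for 10 min at room temperature and 3 min at 37 °C, then solubilised with 0.8% NP40 and benzonase, followed by ultracentrifugation. Proteins were quantified by TMT10 LC-MS/MS; the value is the NP40-soluble abundance relative to the NP40-processed vehicle, from 3 independent experiments.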

Turning to `Nc1nc2c(ncn2[C@@H]2O[C@H](COP(=O)(O)OP(=O)(O)OP(=O)(O)O)[C@@H](O)[C@H]2O)c(=O)[nH]1` [guanosine triphosphate], the NP40-soluble protein abundance (concentration: 0.1mM) worked out at 1.01 ± 0.05; the NP40-soluble protein abundance (concentration: 0.5mM) is 1.01 ± 0.028; the NP40-soluble protein abundance (concentration: 1mM) came out at 1.02 ± 0.028; the NP40-soluble protein abundance (concentration: 2mM) worked out at 0.982 ± 0.029; the NP40-soluble protein abundance (concentration: 4mM) came to 1.01 ± 0.042; the NP40-soluble protein abundance (concentration: 6mM) worked out at 1 ± 0.0083. In addition, the NP40-soluble protein abundance (concentration: 8mM) is 1 ± 0.034 and the NP40-soluble protein abundance (concentration: 10mM) is 0.958 ± 0.047.
